We go through 38 molecules from PubChem BioAssay (NCATS).

SMILES strings stand for the structures. Where “and” joins values, the source holds several entries; their conditions need not be identical. Equal entries are not always repeated. Records with an inconclusive call do not appear. A call without a number means that no potency is given here. A structure can be active in one record and inactive in another. Calls of active or inactive are those of the source. Calls come from the whole dose curve; as a rule, active = well fitted inhibition curve with a large enough effect; inconclusive = small, poorly fitted or top-dose-only effect; inactive = flat fitted curve, though single readings scatter.
Potency is the fitted concentration of half-maximal effect.

Sequence of Phospholipid hydroperoxide glutathione peroxidase GPX4 (Homo sapiens) (P36969 whole entry, looked up): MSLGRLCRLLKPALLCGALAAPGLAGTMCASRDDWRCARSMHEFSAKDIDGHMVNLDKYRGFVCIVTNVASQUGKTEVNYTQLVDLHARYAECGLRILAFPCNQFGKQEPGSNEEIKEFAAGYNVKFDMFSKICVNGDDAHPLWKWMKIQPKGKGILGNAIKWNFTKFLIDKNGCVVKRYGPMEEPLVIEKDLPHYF

The test has as its target Phospholipid hydroperoxide glutathione peroxidase GPX4 (Homo sapiens) (UniProt P36969). Description: Primary qHTS Assay for Inhibitors of Recombinant Selenoprotein Glutathione Peroxidase 4 (GPX4) (AID 1845192). Note: nearly all actives have a fitted effect of over 65% in size. The settings on record: recombinant GPX4, GR-coupled NADPH fluorescence, 15 min; series mostly up to 50 µM; activity change, negative = inhibition: at the top concentration. The method, boiled down: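 GR-coupled assay: recombinant GPX4 preincubated 30 min with compound at room temperature; final 200 nM GPX4, 1 mM GSH, 0.5 mM cumene hydroperoxide, 0.5 mM NADPH, 100 nM GR, 0.01% BSA, pH 7.5 Tris. NADPH fluorescence (340/450 nm) read at 0 and 15 min.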
On the technique in general: Quantitative high-throughput screening tests each substance at several concentrations.
With `COc1ccc(OC)c(C(O)CNC(=O)CN)c1` (stereo not drawn), the “activity change, negative = inhibition” value was -12.5% (inactive).

For `COc1cc(OC)cc(OC)c1`, the result was inactive.

As to `CC(=O)OCC(=O)[C@@]1(OC(C)=O)[C@@H](C)C[C@H]2[C@@H]3C[C@H](F)C4=CC(=O)C=C[C@]4(C)[C@@]3(F)[C@@H](O)C[C@@]21C`, the result was inactive.

As for `CC(=O)O[C@]1(C(C)=O)CC[C@H]2[C@@H]3C[C@H](C)C4=CC(=O)CC[C@]4(C)[C@H]3CC[C@@]21C`, the “activity change, negative = inhibition” value was -2.17% (inactive).

On to `COc1ccc(CN2CCN(C(c3ccc(F)cc3)c3ccc(F)cc3)CC2)c(OC)c1OC`, for which the Potency entry is “inactive”.

For the molecule `CC(=O)N(O)CCCCCNC(=O)CCC(=O)N(O)CCCCCNC(=O)CCC(=O)N(O)CCCCCN`, the Potency result is “inactive”.

As to `CC(C)(C)NC(=O)[C@@H]1CN(Cc2cccnc2)CCN1C[C@@H](O)C[C@@H](Cc1ccccc1)C(=O)N[C@H]1c2ccccc2C[C@H]1O`, the Potency entry was “inactive”.

For `COC(=O)C1=C(C)NC(C)=C(C(=O)O[C@@H]2CCCN(Cc3ccccc3)C2)[C@@H]1c1cccc([N+](=O)[O-])c1`, the “activity change, negative = inhibition” value is 1.78% (inactive).

As to `Cc1cc2c(cc1CC(=O)c1sccc1S(=O)(=O)Nc1onc(C)c1Cl)OCO2`, the Potency entry is “inactive”.

Regarding `CN(C)CCCOc1nn(Cc2ccccc2)c2ccccc12`, the Potency result was “inactive”.

With `OC(CCN1CCCCC1)(c1ccccc1)c1ccccc1`, the result was inactive.

As to `COc1cc(NS(C)(=O)=O)ccc1Nc1c2ccccc2nc2ccccc12`, the Potency entry is “inactive and 22.4 µM (active)”.

As to `COC(=O)CCc1ccc(OCC(O)CNC(C)C)cc1` (stereo not drawn), the Potency entry is “inactive”.

Regarding `C[C@]12CCC(=O)C=C1[C@@H]1C[C@@H]1[C@H]1[C@@H]3[C@@H]4C[C@@H]4[C@@]4(CCC(=O)O4)[C@@]3(C)CC[C@@H]12`, the Potency entry was “inactive”.

Consider `N[C@H](CO)C(=O)O`, for which the Potency result is “inactive”.

Consider `CN1[C@@H]2CC[C@H]1CC(OC(=O)c1c[nH]c3ccccc13)C2` (stereo partly drawn), for which the Potency result is “inactive”.

On to `C=C1C[C@H]2[C@@H]3C=C(C)C4=CC(=O)CC[C@]4(C)[C@H]3CC[C@]2(C)[C@@]1(OC(C)=O)C(C)=O`, for which the “activity change, negative = inhibition” value was 4.19% (inactive).

For `O=c1[nH]c(=O)n([C@H]2CCCO2)cc1F`, the Potency entry is “inactive”.

`CCCC(=O)O[C@]1(C(=O)CO)CC[C@H]2[C@@H]3CCC4=CC(=O)CC[C@]4(C)[C@H]3[C@@H](O)C[C@@]21C`: the “activity change, negative = inhibition” value is -7.4% (inactive).

`C[C@H](CCC(=O)O)[C@H]1CC[C@H]2[C@@H]3C(=O)C[C@@H]4CC(=O)CC[C@]4(C)[C@H]3CC(=O)[C@]12C`: the outcome was inactive.

For the molecule `Clc1ccc2c(c1)CCc1cccnc1C2=C1CCNCC1`, the result was inactive.

As for `COC(=O)[C@@H]1CC2=CC(=O)CC[C@]2(C)[C@@]23O[C@@H]2C[C@@]2(C)[C@@H](CC[C@@]24CCC(=O)O4)[C@H]13`, the Potency entry is “inactive”.

Consider `CN1C(CCl)Nc2cc(Cl)c(S(N)(=O)=O)cc2S1(=O)=O` (stereo not drawn), for which the Potency entry is “inactive”.

In the case of `Cc1ccc(Nc2c(F)cccc2Cl)c(CC(=O)O)c1`, the Potency result was “inactive”.

Consider `OC[C@@H](O)[C@@H](O[C@@H]1O[C@H](CO)[C@H](O)[C@H](O)[C@H]1O)[C@H](O)[C@@H](O)CO`, for which the result was inactive.

Take `COc1cccc2c1C(=O)c1c(O)c3c(c(O)c1C2=O)C[C@@](O)(C(C)=O)C[C@@H]3O[C@H]1C[C@H](N)[C@H](O)[C@H](C)O1`: the Potency result was “inactive”.

For the molecule `CC(C)n1nc(-c2cc3cc(O)ccc3[nH]2)c2c(N)ncnc21`, the “activity change, negative = inhibition” value is -3.43% (inactive).

For the molecule `CCCCC(=O)O[C@]1(C(=O)CO)CC[C@H]2[C@@H]3CCC4=CC(=O)CC[C@]4(C)[C@H]3[C@@H](O)C[C@@]21C`, the outcome was inactive.

On to `COc1c(C)c2c(c(O)c1C/C=C(\C)CCC(=O)O)C(=O)OC2`, for which the Potency entry is “inactive”.

Regarding `CCCCC1=NC2(CCCC2)C(=O)N1Cc1ccc(-c2ccccc2-c2nn[nH]n2)cc1`, the outcome was inactive.

Take `CCCCCCc1ccc(O)cc1O`: the result was inactive.

For `C#C[C@]1(OC(C)=O)CC[C@H]2[C@@H]3CCC4=C[C@@H](OC(C)=O)CC[C@@H]4[C@H]3CC[C@@]21C`, the Potency result is “inactive”.

Regarding `Cc1cccn2c(=O)c(-c3nnn[nH]3)cnc12`, the “outcome” value was “inactive [at 27.8 µM]”.

Turning to `Cc1onc(-c2c(Cl)cccc2Cl)c1C(=O)N[C@@H]1C(=O)N2[C@@H]1SC(C)(C)[C@@H]2C(=O)O`, the “activity change, negative = inhibition” value is -10.5% (inactive).

For the molecule `COc1ccc(C2C(=O)c3ccccc3C2=O)cc1`, the “activity change, negative = inhibition” value was -9.4% (inactive).

With `C[C@]12CC[C@@H]3c4ccc(O)cc4CC[C@H]3[C@@H]1C[C@@H](O)[C@@H]2O`, the Potency entry is “inactive”.

As to `CCCCS(=O)(=O)N[C@@H](Cc1ccc(OCCCCC2CCNCC2)cc1)C(=O)O`, the Potency entry was “inactive”.

For the molecule `C[C@]12C=CC(=O)C=C1CC[C@@H]1[C@@H]2[C@@H](O)C[C@@]2(C)[C@H]1CC[C@]2(O)C(=O)CO`, the Potency result is “inactive”.
